MCF10A rerep – inducers of DNA re-replication in MCF 10A breast cells; Potency, µM (series often up to 46.1 µM), without a hit: at the top dose activity, positive = re-replication, hits mostly activators; 350,000 tested, 2.9% active; MCF 10A DNA re-replication, Hoechst nuclear intensity, 48 h; further: potency means the concentration at half of the fitted maximal effect; % of control where 0% means no effect; nearly all actives have a fitted effect of over 50% in size
SW480 rereplic – induces DNA re-replication in SW480 colon adenocarcinoma cells; SW480 DNA re-replication, Hoechst DNA content imaging, 48 h; Potency, µM (titrated, usually from 46.1 µM), inactives show top-dose re-replication activation, hits mostly activators; 340,000 tested, 1.8% active; further: potency means the concentration at half of the fitted maximal effect; % of control where 0% means no effect; nearly all actives have a fitted effect of over 55% in size
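250 cells/well; 23 nL cpd via pin tool; 48 hr, 37 C, 5% CO2; Hoechst 40 min; imager read of total nuclear intensity, ex 405/em 500-530 nm.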
KB-3-1 tox – KB-3-1 parental cell cytotoxicity; Potency, µM (highest dose often 46.1 µM), hits mostly cytotoxic; KB-3-1 viability, CellTiter-Glo ATP luminescence, 72 h; 400,000 tested, 1.4% active; further: potency means the concentration at half of the fitted maximal effect; on the % scale 0 is the no-effect control and ±100 the full control effect; nearly all actives have a fitted effect of over 60% in size
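Cells are dispensed, compounds pinned in, plates held at 37 °C for 72 h, then CellTiter-Glo is added and luminescence read after 10 minutes. Cell line: parental KB-3-1 in phenol-red-free DMEM, 10% FBS.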
KB-V1 MDR tox – kills drug-selected multidrug resistant KB-V1 cells | KB-V1 MDR cells viability, CellTiter-Glo, 72 h | AID 1347076 | 400,000 tested, 3.4% active | Potency, µM (titrated, usually from 46.1 µM), actives largely listed as cytotoxic; further: potency means the concentration at half of the fitted maximal effect; on the % scale 0 is the no-effect control and ±100 the full control effect; nearly all actives have a fitted effect of over 60% in size
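Readout: CellTiter-Glo luminescence, 10 min after addition. Cells: KB-V1 MDR subline, 72 h at 37 degrees C with compound. Analysis: corrected, normalized data fitted to concentration-effect curves.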
IL1B secr inh – blocks inflammasome-driven IL-1 beta release; THP-1 LPS/ATP IL-1B secretion, AlphaLISA, 16 h; active compounds read low; activity change, % at 57.5 µM; 360,000 tested, 4.7% active; in the data active means activity change below about -50%; inconclusive means mostly about -30% to -49%; further: on the % scale 0 is the no-effect control and ±100 the full control effect
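THP-1 cells pretreated 1 hr with compounds (up to 57.5 uM final), then stimulated with LPS (250 ng/mL final) plus ATP (1.25 mM final); secreted IL-1B measured by AlphaLISA after 16 hr, decreased signal indicating inhibition.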
* = called active by the depositor; i = inactive; u = inconclusive; x = no result given; [ ] = dose if it differs, or a comment. A selection: hits, their analogues and other compounds. The true share with any hit is near 9.9%. Unless noted, the call rests on the fitted dose curve; in most records, active means well fitted curve in the direction sought with a large enough effect; inconclusive means small, poorly fitted or top-dose-only effect, or another doubt; inactive means no such curve, though single readings can be large; an effect the other way counts as inactive or inconclusive.

SMILES | MCF10A rerep | SW480 rereplic | KB-3-1 tox | KB-V1 MDR tox | IL1B secr inh
COc1ccc(S(=O)(=O)N(C)C[C@@H]2Oc3cc(C#CC4CCCCC4)ccc3S(=O)(=O)N([C@@H](C)CO)C[C@@H]2C)cc1 | x | x | u | i | -52*
COc1ccc(NC(=O)Nc2ccc(OC)c(OC)c2)c([N+](=O)[O-])c1 | u | -1% | i | i | 7
CC1=C/C(=N\NC(=S)Nc2cccnc2)CC(C)(C)C1 | u | u | i | u | 50
CC(CC(=O)NC(C)c1ccc2c(c1)OCCO2)c1ccccc1 (centres undefined) | 5% | -44% | i | 26µM* | 18
CC1CCCCN1S(=O)(=O)c1ccc(S(=O)(=O)N2CCN(C)CC2)cc1 (centres undefined) | 20% | -2% | i | i | 11
Cc1nc2ccccc2nc1-c1csc(-c2ccccc2)n1 | x | x | i | u | x
Cc1ccc(S(=O)(=O)N/N=C\c2ccc3c(c2)OCO3)cc1 | -3% | 21% | i | i | 5
CCOC(=O)c1sc2ccccc2c1S(=O)(=O)NCc1ccccc1OC | x | x | i | i | x
CCCCN(C(=O)c1ccc2c(c1)OCO2)c1ccccc1 | 6% | -41% | i | u | 21
CCOc1cccc2sc(N(CCN(C)C)C(=O)c3ccc4ccccc4c3)nc12 | 8% | -16% | i | i | -101*
CCCOc1ccc(OCCCCNC(C)CC)cc1 (centres undefined) | 27% | 3% | i | i | 0
Cn1c2c(c3cc([N+](=O)[O-])ccc31)CCCC2 | u | -3% | i | i | -16
CCOc1ccc(NC(=O)N2CCC(n3nnc4cc(C)ccc43)CC2)cc1 | 15% | 15µM* | i | u | -15
CCn1c(CSc2nc(C)cc(C)n2)nnc1SCC(=O)Nc1ccccc1 | 7% | -7% | i | 21µM* | 1
Cc1cccc(C)c1OCc1cc(C(=O)N2CCC(c3ccncc3)CC2)no1 | 11% | u | i | i | -68*
Cc1cc(C(F)(F)F)nc(SCC(=O)Nc2c(C)n(C)n(-c3ccccc3)c2=O)n1 | -12% | -23% | i | i | 18
COc1ccccc1C1(CCNC(C)c2cccs2)CCOC(C(C)C)C1 (centres undefined) | u | 14% | i | u | x
CC(C)CC(C(=O)NC1CCCCC1)N(Cc1ccccc1)C(=O)c1snc(C(N)=O)c1N (centres undefined) | u | u | i | i | -12
O=S(=O)(c1ccccc1)N(Cc1nc(-c2ccccc2)no1)C1CCCCC1 | 27% | 4% | 26µM* | 10µM* | -8
COc1cc2nc(CC(O)c3nc4cc(OC)c(OC)cc4[nH]3)[nH]c2cc1OC (centres undefined) | x | x | i | i | x
CC1=C(CC(=O)NCC(=O)NCC(=O)O)c2cc(F)ccc2/C1=C/c1ccc(S(C)=O)cc1 (centres undefined) | -7% | 12% | i | i | 11
CC1CCCCN1S(=O)(=O)c1ccc(N(C(=O)c2cnccn2)C(C(=O)NC2CCCCC2)c2cccs2)cc1 (centres undefined) | 2% | 2% | i | i | -63*
CCCCc1cc(=O)oc2cc(C)c3c(C(C)(C)C)coc3c12 | x | x | i | i | x
CC(=O)c1ccc(-c2ccc(C(=O)NCC(c3ccc(F)cc3)N3CCOCC3)o2)cc1 (centres undefined) | 10% | u | i | i | -4
OC(COc1ccc(CNCCc2ccccc2F)cc1)CN1CCCCC1 (centres undefined) | 18µM* | u | i | i | u
SMILES | MCF10A rerep | SW480 rereplic | KB-3-1 tox | KB-V1 MDR tox | IL1B secr inh
Cc1cccc(C)c1OCc1nc2ccccc2c(=O)n1/N=C/c1c[nH]c2ccccc12 | 8% | 14% | u | u | -11
O=c1oc2ccccc2c(O)c1/C=N/c1ncccn1 | -3% | -10% | i | i | 12
CCCCC1C(=O)CC[C@H]2[C@@H]1CC(=O)[C@@H]2C/C=C\CCCC(=O)O (some centres undefined) | 64% | 1.8µM* | i | i | u
COC(=O)[C@@]12C[C@@H](CC(=O)NCc3ccccc3)C(=O)N(Cc3ccccc3)C1=CCC(C)(C)C2 | x | x | u | 21µM* | -60*
N#C/C(=N\Nc1c(Cl)cccc1Cl)C(=O)NN | -14% | -3% | 15µM* | 8.2µM* | -14
Cc1cccc(NC(=O)CC2C(=O)NCCN2C(=S)Nc2ccccc2)c1 (centres undefined) | 16µM* | -1% | i | i | -61*
COc1ccc(N2CC(C(=O)N[C@@H](CC(C)C)C(=O)NC3CCCC3)CC2=O)cc1 (some centres undefined) | -3% | -11% | i | i | 9
CCOP(=O)(OCC)C(NC(=O)c1ccc(OC)c(OC)c1)c1ccccc1 (centres undefined) | -23% | 0% | i | i | 23
Cc1cc(C)nc(SCc2nnc(SCC(=O)Nc3nc(-c4ccccc4)cs3)n2-c2ccccc2)n1 | 12% | -1% | i | i | 0
CC1=C(C(=O)Nc2cc(C(=O)N(C)Cc3ccccc3)ccc2C)SCCO1 | 2% | -38% | i | i | -55*
Cc1nn(Cc2ccc(Cl)cc2)c(C)c1NC(=O)c1cc(-c2ccco2)on1 | 23µM* | 4% | i | i | 40
Cc1cc(C)cc(NC(=O)C(=O)NCC(c2cccnc2)N2CCN(c3ccccc3)CC2)c1 (centres undefined) | x | x | i | i | x
COc1cc2c(cc1[N+](=O)[O-])-c1ccc([N+](=O)[O-])cc1C2=NNC(N)=S | x | x | i | u | -15
C[C@H](C[C@H](O)[C@H]1OC1(C)C)C1=C2C[C@H](O)C3[C@@]4(C)CCC(=O)C(C)(C)C4CC[C@]3(C)[C@@]2(C)CC1 (some centres undefined) | u | u | u | 3.7µM* | -7
CC(C)(C)c1cc(-c2ccccc2)no1 | -6% | -7% | i | i | 4
CCn1c(SCC(=O)Nc2ccc(F)cc2)nnc1-c1cnccn1 | 3% | 4% | i | i | -15
Cc1nn(C(C)C(=O)c2cccc(Cl)c2)c(C)c1[N+](=O)[O-] (centres undefined) | -2% | -11% | i | i | 27
CCOC(=O)C(C)Oc1cccc2c(=O)n(CC(=O)Nc3ccc(OC)cc3)ccc12 (centres undefined) | x | x | i | u | -55*
COC(=O)[C@]12CCCCC=C1N(CCc1ccc(OC)c(OC)c1)C(=O)[C@H](CC(=O)NCCc1ccccc1OC)C2 | x | x | i | 16µM* | u
O=S(=O)(c1ccc2ccccc2c1)N1CCN(C(=S)Nc2ccc(F)c(Cl)c2)CC1 | 10% | 3% | u | i | -69*
Cc1ccc(C(=O)CCNc2ccc(Br)cc2)o1 | u | 0%[9.22 µM] | i | i | -20
O=C(CNc1cccc(C(F)(F)F)c1)N/N=C/c1cccc(Br)c1 | 21µM* | 0% | i | i | -16
C#CCN(Cc1ccccc1)S(=O)(=O)C=C | 26µM* | u | u | i | -65*
NC(Cc1ccc(C(F)(F)F)cc1)c1csc(NC(=O)Nc2ccccc2)n1 (centres undefined) | x | x | i | i | 0
CCOc1ccc(NC(=O)CN(C)C(=O)c2ccccc2OCCOc2ccccc2)cc1OCC | 10% | 0% | i | 2.3µM* | -8
COc1ccc(-c2nc3cc(C)ccn3c2NCc2ccc3c(c2)OCO3)cc1 | 24% | 0% | i | i | -2
CSc1nc(N(CCO)CCO)c2sc3nc(-c4ccco4)c4c(c3c2n1)CCC4 | 15µM* | u | i | i | -18
